# Screening data: PubChem, National Center for Advancing Translational Sciences (NCATS)
# The list is not random: actives were taken first. Their share in the collection is about 12%.
# L3MBTL1 block: inhibitors of human L3MBTL1 | Q9Y468 | AlphaScreen L3MBTL1–H3K9me1 peptide binding | Potency, µM (doses to about 57.1 µM), for inactives: at the highest dose activity, negative = inhibition, hits mostly inhibitors | 230,000 tested, 0.66% active; note: % is set by controls: 0 for no effect and ±100 for the full control effect; nearly all actives have a fitted effect of over 60% in size
# Target sequence (Q9Y468 whole entry, looked up): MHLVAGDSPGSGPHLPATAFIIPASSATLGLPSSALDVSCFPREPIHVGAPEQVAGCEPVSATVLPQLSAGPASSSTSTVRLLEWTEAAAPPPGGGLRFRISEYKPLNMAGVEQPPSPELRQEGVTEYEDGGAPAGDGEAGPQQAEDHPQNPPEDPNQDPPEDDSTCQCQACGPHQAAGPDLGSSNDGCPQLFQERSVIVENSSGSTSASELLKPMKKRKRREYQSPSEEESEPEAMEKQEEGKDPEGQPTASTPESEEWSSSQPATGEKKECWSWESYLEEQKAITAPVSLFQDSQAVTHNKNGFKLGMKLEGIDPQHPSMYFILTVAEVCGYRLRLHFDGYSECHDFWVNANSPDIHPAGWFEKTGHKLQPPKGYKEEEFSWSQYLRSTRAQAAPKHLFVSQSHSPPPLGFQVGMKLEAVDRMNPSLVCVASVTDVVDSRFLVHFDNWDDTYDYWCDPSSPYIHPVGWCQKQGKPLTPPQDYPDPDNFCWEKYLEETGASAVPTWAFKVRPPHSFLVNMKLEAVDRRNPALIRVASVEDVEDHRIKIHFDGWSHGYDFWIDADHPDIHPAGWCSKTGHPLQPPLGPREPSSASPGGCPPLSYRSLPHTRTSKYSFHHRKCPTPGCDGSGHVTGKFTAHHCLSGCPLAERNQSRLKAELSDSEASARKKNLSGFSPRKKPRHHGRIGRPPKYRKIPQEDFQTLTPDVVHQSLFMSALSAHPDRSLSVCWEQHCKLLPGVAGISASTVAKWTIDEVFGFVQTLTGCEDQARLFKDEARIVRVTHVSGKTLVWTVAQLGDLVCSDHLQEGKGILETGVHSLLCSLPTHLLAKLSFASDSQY
#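 L3MBTL1 (50 nM) pre-complexed 30 min with biotinylated H3(1-15)K9me1 peptide (75 nM), then compounds added for 30 min at room temperature; AlphaScreen streptavidin donor/nickel chelate acceptor beads (10 ug/mL final) read after 30 min dark incubation.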
# Sfp inh: inhibitors of Bacillus subtilis Sfp phosphopantetheinyl transferase; Potency, µM, for inactives: largest response in the series, negative = inhibition, hits mostly inhibitors; AID 1490; Q9F4F7; Biochemical Sfp PPTase activity, qHTS; 310,000 tested, 3.5% active;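 note: the enzyme is Sfp with the accession as filed and its product quenches rhodamine fluorescence; 0% = enzyme reaction without inhibitor and -100% = no enzyme wells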
#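 Buffer: 50 mM Hepes-Na pH 7.6, 10 mM MgCl2, 0.01% Nonidet P-40, 0.01% BSA. Enzyme 15 nM, pre-exposed to compound 15 min; substrates then added and fluorescence change tracked over 30 min.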
# HP1b chromo inh: inhibitors of HP1-beta chromodomain binding to methylated histone tails | P83916 | AlphaScreen HP1-beta / biotin-H3K9me3 peptide binding | Potency, µM (doses to about 114 µM), inactives show at the highest dose activity change, negative = inhibition, most hits filed as inhibitors | 390,000 tested, 0.56% active | AID 540317; note: nearly all actives have a fitted effect of over 70% in size
#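 AlphaScreen: HP1-beta (50 nM) preformed 30 min with biotin-H3(1-18)K9me3 peptide (50 nM) in PBS pH 7.4, 0.01% Tween-20. Compound added for 30 min at RT, then streptavidin donor/nickel chelate acceptor beads (10 ug/mL) for 30 min.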
# BAZ2B inh: blocks human BAZ2B. AlphaScreen BAZ2B-H3K14Ac peptide displacement. Potency, µM (doses to about 114 µM), inactives show at the highest dose activity change, negative = inhibition, most hits filed as inhibitors. 360,000 tested, 4.4% active. AID 504333; note: % is set by controls: 0 for no effect and ±100 for the full control effect; nearly all actives have a fitted effect of over 60% in size
#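 AlphaScreen displacement: compounds (up to 110uM) incubated 30 min at room temperature with a preformed 50 nM BAZ2B/50 nM biotinylated H3K14Ac peptide complex in PBS pH 7.4 with Tween-20. Donor and acceptor beads at 10 ug/mL final added, 20 min light-protected before reading.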
# G9a inh: blocks human histone lysine methyltransferase G9a; Q96KQ7; 350,000 tested, 8.8% active; G9a H3K9 monomethylation, AlphaScreen, 2 h; Potency, µM (doses to about 102 µM), for inactives: top-dose activity, negative = inhibition, most hits filed as inhibitors; note: % is set by controls: 0 for no effect and ±100 for the full control effect; nearly all actives have a fitted effect of over 75% in size
#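 Signal arises when biotinylated H3K9 peptide, once monomethylated, bridges streptavidin donor and antibody-captured acceptor beads. Enzyme at 20 nM was preincubated 15 min with test compounds; peptide 500 nM and SAM 20 uM then reacted for 2 h.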
# JMJD2A Tudor: JMJD2A Tudor domain (human) inhibition. O75164. AlphaScreen JMJD2A-Tudor / H3K4me3 peptide binding. Potency, µM (top dose mostly 114 µM), without a hit: at the highest dose activity change, negative = inhibition, actives largely listed as inhibitors. 390,000 tested, 4.4% active. AID 504339; note: % is set by controls: 0 for no effect and ±100 for the full control effect; nearly all actives have a fitted effect of over 50% in size
# An asterisk follows results filed as active; ? = inconclusive; · = not tested or not shown; [ ] = dose if it differs, or a comment. Calls come from the whole dose curve; as a rule, active = well fitted curve in the direction sought with a large enough effect; inconclusive = small, poorly fitted or top-dose-only effect, or another doubt; inactive = no such curve, though single readings can be large; an effect the other way counts as inactive or inconclusive. Potency is the fitted concentration of half-maximal effect.
SMILES,L3MBTL1 block,Sfp inh,HP1b chromo inh,BAZ2B inh,G9a inh,JMJD2A Tudor
Cc1[nH]c2ccc(C(=O)NCCN3CCOCC3)cc2c1C,·,-1%,8%[57 µM],?,·,-14%
C=C1c2cccc(O)c2C(=O)C2C(=O)[C@]3(O)C(=O)C(C(N)=O)C(=O)[C@@H](N(C)C)[C@@H]3[C@@H](O)[C@H]12 (stereo not given in full),0.89µM*,·,?,·,·,3.2µM*
Cc1ccn2c(Nc3c(C)cccc3C)c(-c3ccc(Cl)s3)nc2c1,·,·,?,5.6µM*,7.1µM*,?
Cc1ccc(OCCOCCOc2cccc3cccnc23)c(Br)c1,3%,-8%,?,9%,14%,-1%[57.1 µM]
CC(=O)N1CCc2c(sc3c2c(=O)n(-c2ccccc2)c(=O)n3CC(=O)Nc2ccccc2)C1,·,·,9%,-2%,6%[59 µM],79µM*
COc1ccc(N2CCN(C(=O)c3ccc(Cl)c(S(=O)(=O)N4CCOCC4)c3)CC2)cc1,·,·,1%,·,·,-22%
CCOC(=O)c1ccccc1S(=O)(=O)N1CCN(c2nc(-c3cccs3)nc3ccccc23)CC1,·,·,21%,·,·,?
O=C(OCc1cc2ccccc2[nH]c1=O)c1cccs1,7%,8%,37%,8%,20µM*,-3%
Nc1[nH]c2cc([N+](=O)[O-])ccc2c1-c1ccccn1,·,6%,?,28µM*,45µM*,?
OC(CNC1Cc2ccccc2C1)COc1ccc(Cl)cc1 (stereo not given),·,6%,30%,-4%,-28%,-4%
Cc1cc(-n2ccnc(NCCc3ccc(S(N)(=O)=O)cc3)c2=O)ccc1Br,·,·,-22%,-39%,-40%[59 µM],?
Cc1c(Cl)cccc1NC(=S)NN,-12%,11%,31%,-12%,3%[59 µM],-22%
O=[N+]([O-])c1ccc(-c2csc(Nc3ccccc3)[n+]2Cc2ccccc2)cc1,-17%,-10%,16µM*,40µM*,?,18µM*
C=CCC1(NC(C)c2ccccc2)CCCCC1 (stereo not given),10%,4%,14%,7%,20%[59 µM],-1%
Cc1cc2oc3c(c(=O)c2cc1C)C(c1ccc(F)cc1)N(CCCN1CCOCC1)C3=O (stereo not given),19%,-8%,25%,4%,?,-16%
COc1ccc(NC(=O)C2C3C=CC4(O3)C2C(=O)N(CCN2CCCCC2C)C4C(=O)NC2CCCCC2)cc1 (stereo not given),·,-2%,7%,-2%,?,-16%
COC(=O)Cc1c(C)c2c(OCc3nn[nH]n3)cc(C)cc2oc1=O,11%,8%,24%,-7%,45µM*,-30%
CCOC(=O)c1cc(-c2ccc(/C=C3/C(=O)N(c4ccc(C(=O)O)cc4)N=C3C)o2)ccc1Cl,·,-4%,?,18µM*,7.1µM*,14µM*
Cc1c(P(=S)(c2ccccc2)c2ccccc2)c2ccccc2n1CCc1ccccc1,·,·,·,·,·,-22%
O=c1[nH]c(N/N=C\c2ccc3c(c2)OCO3)nc2ccccc12,-12%,20µM*,32%,-25%,·,-8%
COc1ccc(NC(=O)c2oc3ccccc3c2NC(=O)c2cccc(F)c2)c(OC)c1,·,·,32%,-23%,-1%[59 µM],5%
O=C(NNC(=O)c1cnccn1)c1cccc([N+](=O)[O-])c1,22%,2.5µM*,14%,2%,0.56µM*,-28%
CCCCNC(=S)N1CCn2cccc2C1c1ccc(F)cc1 (stereo not given),29%,14%,-5%,-12%,?,-16%
Cc1cc(OCC(=O)NC(C)c2ccccc2)ccc1[N+](=O)[O-] (stereo not given),6%,2%,19%,-2%,5%,-12%
CCCCC/C=C\C/C=C\C/C=C\C/C=C\CCCCCC(=O)NC(C)C(=O)O (stereo not given),·,-9%,·,·,·,·
SMILES,L3MBTL1 block,Sfp inh,HP1b chromo inh,BAZ2B inh,G9a inh,JMJD2A Tudor
CCOc1cc(C(=O)NCCN2C(=O)S/C(=C\c3cccnc3)C2=O)cc(OCC)c1OCC,-3%,-22%,65%,3%,6%[59 µM],-14%
CCn1c(-c2cccc(Br)c2)n[nH]c1=S,-1%,-16%,0%,16%,?,7.9µM*
O=C(Nc1ccn(CCCNCc2ccc3c(c2)OCO3)c(=O)n1)OCc1ccccc1,·,·,10%,·,·,-20%
CCCc1cc(C(=O)NNC(=S)NC(C)c2ccccc2)cs1 (stereo not given),·,10%,8%,-3%,50µM*,-23%
c1ccc(-c2cnc(CSc3nnc4ccccn34)o2)cc1,30%[11.4 µM],-5%,31%,1%,10µM*,-11%
O=C(CN1CCN(CC(=O)Nc2ccccc2F)CC1)Nc1ccc2c(c1)OCCO2,14%,24%,20%,-16%,35µM*,-10%
O=C1OC(/C(=C\Nc2ccc(F)cc2F)[N+](=O)[O-])c2ccccc21 (stereo not given),·,?,46%,-18%,45µM*,-20%
CCN(CC)S(=O)(=O)c1cccc(-c2n[nH]c(=S)n2Cc2ccccc2)c1,-13%,-23%,37%,-36%,0.89µM*,?
N#Cc1c(NC(=O)c2ccccc2)sc2c1CCC2,·,?,33%,-2%,?,2%
O=C(c1ccccc1)c1cc(Cl)ccc1N1C(=O)C=CC1=O,-16%,3.2µM*,10µM*,79µM*,1.8µM*,18µM*
CC[C@@H]1C(c2cccc(C)c2)=NN(c2ccc(Br)cc2)[C@H]1C(=O)N1CCOC1=O,·,25%,·,·,113%[59 µM],·
O=C(Nc1cccc(Cl)c1)Nc1nccs1,0%,50µM*,41%,-33%,-13%[59 µM],-17%
COc1cccc(/C=C/C(=C2/C(=O)N(c3ccccc3)N=C2C)c2ccc(C)cc2)c1OC,-14%,-2%,?,?,1.1µM*,?
COc1ccc(S(=O)(=O)N2CCC(N3CCN(c4ccccc4OC)CC3)CC2)cc1,-3%,?,40µM*,40µM*,3.2µM*,1.8µM*
Cc1ccc(Oc2ccccc2NC(=O)C2=COCCO2)cc1,16%,·,64%,25%,4%,37%
Cc1nc2ccccc2c(=O)n1/N=C/c1ccc(N(C)C)cc1,-1%,12%,10%,4%,26%[59 µM],-16%
O=C1COc2ccc(C(=O)COC(=O)c3ccc([N+](=O)[O-])cc3Cl)cc2N1,-8%,·,-2%,-34%,40µM*,-25%
COc1ccccc1NC(=O)c1cc(-c2ccc(C)o2)nc2ccccc12,·,-5%,4%,-12%,40µM*,-10%
O=C1OCc2ccc(NC(=O)c3ccccc3C(=O)O)cc21,·,5%,10%,-18%,?,-11%
CCCCn1c(-c2csc(C(C)C)c2)n[nH]c1=S,-4%,-18%,?,-8%,4µM*,79µM*
c1ccc(Nc2nc(-c3cccs3)cs2)nc1,0%,-6%,4%,?,?,-28%[11.4 µM]
